KB-V1 cytotox – qHTS assay for MDR1-selective chemotherapeutics: Primary screen using the drug-selected MDR subline cells KB-V1; Potency, µM (titrated, usually from 46.1 µM), usual class: cytotoxic; 3.4% of 400,000 active; KB-V1 MDR cells viability, CellTiter-Glo, 72 h; also: nearly all actives have a fitted effect of over 60% in size
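Cells of the MDR subline KB-V1 are plated, dosed with compound at multiple concentrations, and incubated 72 h at 37 degrees C; CellTiter-Glo is then added and luminescence read after 10 min.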
KB-3-1 cytotox – qHTS assay for MDR1-selective chemotherapeutics: Primary screen using the parental adenocarcinoma cell KB-3-1; AID 1347075, 2019; KB-3-1 viability, CellTiter-Glo ATP luminescence, 72 h; 1.4% of 400,000 active; Potency, µM (series often up to 46.1 µM), hits mostly cytotoxic; also: nearly all actives have a fitted effect of over 60% in size
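Cytotoxicity measured as CellTiter-Glo luminescence after 72 h at 37 C. Compound titrations were pinned onto drug-naive KB-3-1 parental adenocarcinoma cells grown in DMEM with 10% FBS, and normalized data fitted to concentration-response curves.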
HT1080 IDH1KD tx – qHTS for induction of synthetic lethality in tumor cells producing 2HG: qHTS for the HT-1080-IDH1KD cell line. Potency, µM (doses to about 46.1 µM), for inactives: top-dose activity, negative = toxicity, actives largely listed as cytotoxic. HT-1080 IDH1 knockdown viability, ATP luminescence, 48 h. 2% of 360,000 active. AID 686971, 2013;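 also: 0% = DMSO wells and -100% = cell-free medium wells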
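Knockdown cells (IDH1KD HT-1080) received compounds 2 h after plating at 750 cells/well and were kept 48 h at 37 °C in 5% FBS RPMI. A CellTiter-Glo luminescence read gave % activity for curve fitting.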
HT1080-NT tox – qHTS for induction of synthetic lethality in tumor cells producing 2HG: qHTS for the HT-1080-NT fibrosarcoma cell line; Potency, µM (titrated, usually from 46.1 µM), for inactives: at the top dose activity, negative = less viability, most hits filed as cytotoxic; 1.6% of 360,000 active; HT-1080-NT fibrosarcoma viability, CellTiter-Glo ATP luminescence, 48 h;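 also: NT is the 2HG producing partner of a matched IDH1 knockdown line; 0% = DMSO-treated cells and -100% = media-only wells without cells; nearly all actives have a fitted effect of over 55% in size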
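750 cells/well, RPMI + 5% FBS; 2 h settle, compound pin-transfer, 48 h at 37 degrees C. CellTiter-Glo 10 min RT, luminescence. Normalized to DMSO and media-only wells.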
* marks the source's active call; other numbers are inactive results; i = inactive; ? = inconclusive; nt = no result shown; ! = not confirmed by another sample; [ ] = dose if it differs, or a comment. Only some compounds are listed: those with a hit (about 5.7% of all), similar ones and a draw of the others. Calls follow the shape of the dose curve; as a rule, active = well fitted curve in the direction sought with a large enough effect; inconclusive = small, poorly fitted or top-dose-only effect, or another doubt; inactive = no such curve, though single readings can be large; an effect the other way counts as inactive or inconclusive. Unless noted, % is scaled to controls: 0 for no effect and ±100 for the full control effect; potency is read from the fitted curve at half-maximal effect.

SMILES	KB-V1 cytotox	KB-3-1 cytotox	HT1080 IDH1KD tx	HT1080-NT tox
C[C@H](CO)N1C[C@H](C)[C@@H](CN(C)Cc2ccncc2)Oc2c(NC(=O)Cc3ccccc3)cccc2C1=O	i	16µM*	15µM*	?
CCOC(=O)c1c(C)[nH]c(C(=O)NNC(=O)c2ccccc2)c1C	i	i	17%	8%
Cc1ccc(S(=O)(=O)N2CCCN(c3nc(-c4cccs4)nc4ccccc34)CC2)cc1	?	i	nt	nt
CC(C)C[C@@H](CO)N(Cc1ccccc1)S(=O)(=O)N(Cc1ccccc1)[C@H](CO)CC(C)C	21µM*!	?	?	?
Cc1ccc2[nH]c(=O)c(CN(Cc3ccccc3)C(=S)NCCCN(C)C)cc2c1	i	i	16µM*	18µM*
O=C(Cc1ccccc1)NNc1ccc2ccccc2c1	i	?	3.7µM*	?
COc1ccc(OC)c(CNC(=O)Cc2ccc(NC(=O)N3CCSc4ncccc43)cc2)c1	i	i	nt	nt
O=C(Sc1ccccc1)c1cccc(Cn2cc(C(F)(F)F)ccc2=O)c1	?	i	23µM*	18µM*
CC(C)N1CCc2c(sc(NC(=O)c3ccc(S(=O)(=O)N4CCc5ccccc54)cc3)c2C(N)=O)C1	?	21µM*	21µM*	?
COc1ccc(Nc2nc3ccc(C)cc3nc2-n2nc(C)cc2C)cc1Cl	i	i	nt	nt
Cc1ccccc1NS(=O)(=O)c1ccc(C(=O)NCC(c2ccco2)N(C)C)cc1 (stereo not drawn)	15µM*	i	-10%	-5%
CCCN1C(=O)/C(=C/c2nc3ccccc3c(=O)[nH]2)c2ccccc21	i	i	7%	1%
NC(c1csc(NC(=O)Nc2ccccc2)n1)C1CCCCC1 (stereo not drawn)	18µM*	?	?	?
COc1ccc(C(=O)NC2CC(=O)N(c3ccc4c(c3)OCCO4)C2)cc1 (stereo not drawn)	i	i	nt	nt
COc1ccccc1NC(=O)CCCCCN1C(=O)c2cccc([N+](=O)[O-])c2C1=O	i	i	2%	17%
Cc1ccccc1OCC(O)Cn1c(=N)n(Cc2ccccc2)c2ccccc21 (stereo not drawn)	?	?	16µM*	15µM*
CC(C)C(=O)Nc1ccc(-c2nnc(-c3ccccc3)o2)cc1	i	i	15%	20%
COc1cc(CCC(=O)NCc2ccc3c(c2)CCN3C(=O)c2ccc(F)cc2)cc(OC)c1OC	i	i	nt	nt
Nc1ccccc1C(=O)NC(=O)Nc1ccc(Oc2ncc(Br)cn2)c(Cl)c1	0.13µM*	0.21µM*	?	?
CC1(C(=O)Nc2ccc3c(c2)OCO3)Cc2c(-c3cccc(C(F)(F)F)c3)ccnc2O1 (stereo not drawn)	?	?	12µM*	?
CCCc1ccc(C(=O)NNc2ccc(F)cc2)cc1	i	?	7.3µM*	4.1µM*
COc1ccc(NC(=O)c2oc3ccccc3c2NC(=O)COc2ccc(C(C)C)cc2)c(OC)c1	?	i	nt	nt
CCCCC(=O)Nc1nnc(S(=O)(=O)N(C)Cc2ccc(Cl)cc2)s1	i	i	nt	nt
O=C1C=C(N2CCOCC2)c2ccccc2C1=O	?	?	4.6µM*	6.5µM*
COc1ccc(S(=O)(=O)NCCc2sc(-c3ccccc3)nc2C)cc1F	?	i	nt	nt
SMILES	KB-V1 cytotox	KB-3-1 cytotox	HT1080 IDH1KD tx	HT1080-NT tox
O=S(=O)(c1cnc(Cl)c(Br)c1)N1CCc2ccccc21	i	i	?	21µM*
Cc1nn(S(=O)(=O)c2ccc(C(C)(C)C)cc2)c(C)c1S(=O)(=O)N1CCCCCC1	i	i	nt	nt
CN(Cc1ccccc1)C(=O)c1ccc(Nc2nc(C(N)COCc3ccccc3)cs2)nc1 (stereo not drawn)	i	i	?	23µM*
O=C(NNc1ncc(C(F)(F)F)cc1Cl)c1c(Cl)cccc1Cl	2.9µM*	5.8µM*	7.3µM*	?
Cc1cc(C)n(CC(O)Cn2ccc3ccccc32)n1 (stereo not drawn)	i	i	3%	-2%
COc1ccc(NC(=O)c2nn(C)c3c2CS(=O)(=O)c2ccccc2-3)cc1Cl	i	i	nt	nt
COc1cc(-c2nnc(SCC(=O)N(C)C3CCCCC3)o2)cc(OC)c1OC	i	i	nt	nt
COc1ccccc1CNC(=O)c1csc2c1CCCC2	i	i	21%	19%
O=S1(=O)C=CC(Nc2cccc(Cl)c2)C1 (stereo not drawn)	i	i	?	10µM*
Fc1ccc(Oc2nc(-c3ccccc3)nnc2C(F)(F)F)cc1	i	i	18%	7%
O=C(Nc1cccc(Oc2ccccc2)c1)C1Cc2c(-c3ccc4c(c3)OCO4)ccnc2O1 (stereo not drawn)	i	i	?	?
COc1ccc(-c2cnc3c(NC(C)=O)cc(-c4cccc(C(=O)NCCO)c4)cn23)cc1OC	i	i	-17%	-18%
N#CCn1cc(/C=N/NC(=O)c2cc3c(ccc4ccccc43)o2)c2ccccc21	i	?	9.2µM*	?
Cc1c(Cl)cccc1NS(=O)(=O)c1ccccc1	18µM*	i	?	-6%
CCCNC(=O)c1ccc(N2CCC3(CC2)CC(c2ccccc2)=NO3)c([N+](=O)[O-])c1	i	?	6%	-21%
O=C1NC[C@H](c2ccccc2)OC(=O)[C@@H](Cc2ccc(F)cc2)CC/C=C/C[C@@H]1CC(=O)N(CCO)Cc1ccccc1	i	?	nt	-25%
COc1ccc(/C=C/c2onc(C)c2S(=O)(=O)N2CCC(C(=O)N3CCC(C)CC3)CC2)cc1	i	21µM*!	-25%	-26%
CCN(CC)S(=O)(=O)c1ccc2c(c1)nc(CN(C)C(=O)Nc1ccc(C)c(F)c1)n2C	i	i	nt	nt
CCCN1CNc2c(c(=O)[nH]c(=S)n2CCC)C1	nt	nt	24%	15%
CN(C)CCCCOc1ccc(F)cc1	i	i	11%	14%
COc1cc2nc(N3CCN(C)CC3)nc(NC3CCN(C)CC3)c2cc1OC	nt	nt	-12%	-10%
C[C@H](CO)N1C[C@H](C)[C@@H](CN(C)Cc2ccc(-c3ccccc3)cc2)Oc2c(NC(=O)Cc3ccccc3)cccc2C1=O	?	i	-19%	-8%
O=C(Nc1ccc(F)c(F)c1)C1CCN(S(=O)(=O)c2cccs2)CC1	16µM*	i	8%	3%
CC(C)c1ccc(NC(=S)NC2CCN(Cc3ccccc3)CC2)cc1	21µM*	?	?	?
Cc1cccc(C(=O)OCc2cc(=O)n3ccsc3n2)c1	i	i	nt	nt
COc1ccc(-c2nnc3ccc(SCC(=O)N4CCCCCC4)nn23)cc1OC	i	i	-2%	-3%
Cc1cccc(-c2nsc(SCC(=O)NCc3ccco3)n2)c1	21µM*	i	-1%	1%
COc1ccc(-c2nc(NC(=O)c3ccc(OCC(=O)Nc4ccc(F)cc4)c(OC)c3)sc2C)cc1	i	i	16µM*	18µM*

Source: PubChem
